From PubChem
HT1080 IDH1KD tx – HT-1080 IDH1 knockdown cell toxicity (counter line); HT-1080 IDH1 knockdown viability, ATP luminescence, 48 h; Potency, µM (top dose mostly 46.1 µM), for inactives: at the top dose activity, negative = toxicity, actives largely listed as cytotoxic; 360,000 compounds, 2% hits;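 further: potency means the concentration at half of the fitted maximal effect; 0% = DMSO wells and -100% = cell-free medium wells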
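Using the IDH1-knockdown HT-1080 line run in the same batch and compound series as the NT line, viability after 48 h at 37 °C was determined by CellTiter-Glo luminescence and expressed as % activity.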
TDP1 cell noCPT – qHTS for Inhibitors of human tyrosyl-DNA phosphodiesterase 1 (TDP1): qHTS in cells in absence of CPT; DT40 Tdp1-/- hTDP1 cells, no CPT, ATP luminescence, 48 h; Potency, µM (doses to about 46.2 µM), without a hit: top-dose activity change, negative = growth inhibition, usual class: inhibitors; 420,000 compounds, 15% hits; further: potency means the concentration at half of the fitted maximal effect; nearly all actives have a fitted effect of over 55% in size
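Cells were dispensed at 400 per well, compounds added by pin tool, plates incubated ≥48 hr at 37 °C, then CellTiter-Glo added for 30 min at room temperature before luminescence reading. Line: DT40 Tdp1-/- complemented with hTDP1; camptothecin omitted.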
DT40 TDP1 CPT – growth inhibition of DT40 Tdp1-/-;hTDP1 cells with camptothecin (screen for TDP1 inhibitors). 420,000 compounds, 12% hits. Potency, µM (series often up to 46.2 µM), for inactives: top-dose activity change, negative = growth inhibition, hits mostly inhibitors. chicken DT40 Tdp1-/-;hTDP1 cells + 20 nM CPT, ATP luminescence, 48 h. AID 686979; further: potency means the concentration at half of the fitted maximal effect; nearly all actives have a fitted effect of over 55% in size
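Cell growth measured by CellTiter-Glo luminescence after a minimum 48 h, 37 C compound exposure with 20 nM CPT in Tdp1-knockout DT40 cells stably expressing hTDP1, seeded 400/well; qHTS titration format.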
HT1080-NT tox – kills 2HG-producing HT-1080-NT fibrosarcoma cells | AID 686970 | HT-1080-NT fibrosarcoma viability, CellTiter-Glo ATP luminescence, 48 h | Potency, µM (titrated, usually from 46.1 µM), inactives show top-dose activity, negative = less viability, most hits filed as cytotoxic | 360,000 compounds, 1.6% hits;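 further: NT is the 2HG producing partner of a matched IDH1 knockdown line; potency means the concentration at half of the fitted maximal effect; 0% = DMSO-treated cells and -100% = media-only wells without cells; nearly all actives have a fitted effect of over 55% in size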
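750 cells/well, RPMI + 5% FBS; 2 h settle, compound pin-transfer, 48 h at 37 degrees C. CellTiter-Glo 10 min RT, luminescence. Normalized to DMSO and media-only wells.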
IL-1B inflam inh – blocks inflammasome-driven IL-1 beta release; 360,000 compounds, 4.7% hits; THP-1 LPS/ATP IL-1B secretion, AlphaLISA, 16 h; active compounds read low; activity change, % at 57.5 µM; AID 743279; in the data active means activity change below about -50%; inconclusive means mostly about -30% to -49%
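THP-1 cells pretreated 1 hr with compounds (up to 57.5 uM final), then stimulated with LPS (250 ng/mL final) plus ATP (1.25 mM final); secreted IL-1B measured by AlphaLISA after 16 hr, decreased signal indicating inhibition.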
The depositor's hits bear a star; ? = inconclusive; · = not tested or not shown; [ ] = another dose, or the depositor's remark. Sampled rows, rich in hits. Any-hit rate of the full collection: about 19%. Unless noted, the call rests on the fitted dose curve; in most records, active means well fitted curve in the direction sought with a large enough effect; inconclusive means small, poorly fitted or top-dose-only effect, or another doubt; inactive means no such curve, though single readings can be large; an effect the other way counts as inactive or inconclusive. Unless noted, on the % scale 0 is the no-effect control and ±100 the full control effect.

SMILES	HT1080 IDH1KD tx	TDP1 cell noCPT	DT40 TDP1 CPT	HT1080-NT tox	IL-1B inflam inh
CCOC(=O)[C@H]1[C@H]2COc3ccc(Cl)cc3[C@@H]2N2C(=O)c3ccc(F)cc3NC(=O)[C@@]12C	-11%	?	?	-1%	?
Cc1ccccc1-c1cc(-c2ccccc2O)n[nH]1	?	23µM*	21µM*	?	-9
CN(C)CCC1c2ccc(Cl)cc2CCc2cccnc21 (configuration not stated) (tested in a mixture with another compound)	-13%	?	-6%	-17%	-75*
CCNC(=O)c1ccc2nc(CCc3ccccc3)oc2c1	·	-19%	-23%	·	·
C[C@H](CO)N1C[C@H](C)[C@@H](CN(C)S(=O)(=O)c2cccc(C#N)c2)OCc2cn(nn2)CCCC1=O	12%	-26%	8%	3%	13
CC(C)(C)NS(=O)(=O)c1ccc(NC(=S)NC(=O)C2CCC2)cc1	-21%	?	?	-14%	3
CC(C)(C)OC(=O)C[C@H]1C/C=C\C[C@H](CC(=O)N[C@H](CO)Cc2ccccc2)C(=O)N[C@H](Cc2ccccc2)COC1=O	1%	23µM*	23µM*	1%	-58*
COc1ccc(C(=O)NC(c2ccc(OC)c(OC)c2)c2cc(Cl)c3cccnc3c2O)cc1 (configuration not stated)	·	5.6µM*	5µM*	·	·
COc1ccc(C2(O)CCN(CC(=O)Nc3nc(-c4ccccc4)cs3)CC2)cc1	?	?	?	?	-98*
COc1cc(/C=N/O)ccc1Oc1cnccn1	1%	-3%	1%	2%	10
COc1ccc2c(c1OC)C(=O)N1c3ccccc3C(=O)N(c3ccc(F)cc3)C21 (configuration not stated)	11%	12µM*	?	4%	-15
CC(C)C[C@@H](COCc1cccc(C(F)(F)F)c1)N1CCN(C(=O)c2ccc(C(F)(F)F)cc2)CCC1=O	?	?	?	?	-73*
Cc1cc(C)c(C#N)c(=N)o1	0%	26µM*	21µM*	-4%	0
O=C(CSc1nnc(-c2ccco2)o1)N1c2ccccc2CCc2ccccc21	-1%	23µM*	?	-26%	-62*
O=C(c1ccc([N+](=O)[O-])cc1[N+](=O)[O-])n1cnc2ccccc21	1%	?	?	-10%	36
CCOc1ccc(CCNC(=O)c2ccc3ccccc3n2)cc1OCC	-7%	8.2µM*	18µM*	-26%	11
CC(=O)Oc1ccc(N(C(C)=O)S(=O)(=O)c2ccc3ccccc3c2)cc1	2%	21µM*	?	-23%	?
COc1ccc(CCNC(=O)c2cc(C3CC3)nc3c2cnn3C(C)C)cc1	-7%	18µM*	?	-12%	-27
Fc1cc2[nH]cnc2cc1Cl	-1%	1.8µM*	6%	13%	-2
O=C(CSc1ncnc2c1cnn2-c1ccccc1)NC1CCCC1	6%	23µM*	18µM*	6%	-9
COc1ccccc1N1CCN(C(=O)CSc2nnc(NC(=O)C(C)C)s2)CC1	1%	?	?	17%	-14
Cc1onc(-c2ccccc2Cl)c1C(=O)OCC(=O)c1c(N)n(C)c(=O)n(C)c1=O	-10%	7.3µM*	7.3µM*	-6%	-21
O=C(CSc1nnc(COc2ccccc2)o1)N1CCOCC1	11%	-17%	-11%	13%	0
Clc1ccc(CSc2nnc(NC3=NCCCCC3)s2)cc1	-11%	10µM*	?	-4%	-4
COc1ccc(Cc2nnc(-c3cccc(C)c3)o2)cc1OC	-9%	?	?	0%	28
SMILES	HT1080 IDH1KD tx	TDP1 cell noCPT	DT40 TDP1 CPT	HT1080-NT tox	IL-1B inflam inh
CC(OC(=O)Cc1n[nH]c(=O)c2ccccc12)C(=O)Nc1ccc(F)cc1Cl (configuration not stated)	-3%	-16%	-23%	0%	1
CCc1ccccc1NC(=O)CNC(=O)c1cc(C2CC2)nc2c1cnn2C(C)C	0%	?	?	12%	-15
CC(C)(C)c1ccc(S(=O)(=O)NNC(=O)C2CCN(Cc3cccc(F)c3)CC2)cc1	-29%	-12%	-3%	-27%	-54*
O=C(NCCCN1CCN(c2ccc(F)cc2)CC1)C1COc2ccccc2C1 (configuration not stated)	·	?	23µM*	·	·
COc1ccc(CNCc2cccc(Cl)c2)cc1	-2%	-25%	?	-2%	-19
COc1ccc([C@H]2/C=C\CN(C(=O)C3CCCC3)[C@@H](C)C(=O)N2Cc2ccc(F)cc2)cc1	-25%	7.3µM*	13µM*	-19%	22
O=C(COC(=O)c1ccccn1)NC(=O)c1ccccc1	-8%	6%	-1%	0%[9.24 µM]	0
CCOC(=O)c1scc(-c2ccc(C)cc2)c1S(=O)(=O)Nc1cc(OC)ccc1OC	·	3.7µM*	9.2µM*	·	·
Clc1ccc(-c2nnn3c2nc(NC2CCCCC2)c2ccccc23)cc1	·	-23%	5%	·	·
COC(=O)[C@]12CCCCC=C1N(Cc1ccc(Cl)cc1Cl)C(=O)[C@H](CC(=O)NCc1cccs1)C2	-28%	23µM*	?	-24%	0
O=C(NN1C(=O)c2ccccc2NC1c1ccoc1)c1ccccc1 (configuration not stated)	9%	3%	-4%	6%	-4
CC(CCc1ccccc1)NC(=O)Cn1cccc1C(=O)c1ccccc1 (configuration not stated)	20%	-3%	-28%	-2%	18
O=C(COc1ccccc1Cl)Nc1ccc(-c2nc3ccccc3s2)cc1	·	6.5µM*	5.8µM*	·	·
CCC(C)NCCOc1ccc(C)cc1[N+](=O)[O-] (configuration not stated)	5%	-21%	0%	3%	-54*
Cc1ccc(-n2c(=O)[nH]c3cc(C(=O)NCCc4ccccc4)ccc3c2=O)cc1	·	-25%	1%	·	·
COCCOC(=O)Cn1nnc2sc(-c3ccccc3)cc2c1=O	·	-14%	-24%	·	·
CCc1ccc(OCCNC(=O)c2ccccc2SCc2ccccc2)cc1	?	21µM*	?	-24%	-10
